This is a sample that favours compounds with a hit; in the whole collection about 20% have one here.
Pf growth 96h – Primary qHTS for delayed death inhibitors of the malarial parasite plastid, 96 hour incubation; P. falciparum luciferase reporter growth, 96 h; Potency, µM (titrated, usually from 28.7 µM), inactives show at the top dose activity change, negative = inhibition, usual class: inhibitors; hit rate 6.9% among 320,000; AID 504834, 2011; note: potency is the fitted concentration of half-maximal effect; % is set by controls: 0 for no effect and ±100 for the full control effect
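P. falciparum expressing integrated firefly luciferase, in erythrocytes at 2% hematocrit, 0.05% parasitemia, incubated with compounds 96 h at 37 C, 5% CO2. Growth inhibition read as loss of luminescence; two-generation exposure targets delayed-death apicoplast inhibitors.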
Pf growth 48h – Primary qHTS for delayed death inhibitors of the malarial parasite plastid, 48 hour incubation; P. falciparum luciferase growth in erythrocytes, 48 h; Potency, µM (titrated, usually from 28.7 µM), for inactives: top-dose activity change, negative = inhibition, usual class: inhibitors; hit rate 5.9% among 310,000; note: potency is the fitted concentration of half-maximal effect; % is set by controls: 0 for no effect and ±100 for the full control effect
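Cell-based growth assay: transgenic P. falciparum expressing firefly luciferase, cultured in red cells within RPMI 1640 containing 0.5% w/v Albumax, 24 mM bicarbonate and gentamycin. A drop in luciferase activity indicates inhibition.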
Shiga toxin inh – A qHTS for Small Molecule Inhibitors of Shiga Toxin; AID 2315, 2010; hit rate 9.2% among 290,000; inhibition, % at 38.7 µM; Vero cells, Shiga toxin protein synthesis inhibition reporter; in the data active = inhibition mostly above about 28%, no sharp cut-off; inactive = mostly below about 43%; note: 0% is about no effect
Cycloheximide cs – Cycloheximide Counterscreen for Small Molecule Inhibitors of Shiga Toxin | cell reporter, cycloheximide protein synthesis inhibition counterscreen | hit rate 12% among 300,000 | max response, %; in the data active = max response mostly above about 13%, no sharp cut-off; inactive = mostly below about 14%; note: read at 38.3 µM for the half of the compounds with a filed dose; 0% is about no effect
HCMV inh – qHTS Assay for inhibitors of the human cytomegalovirus (HCMV); HFF cells, HCMV-luciferase reporter, 72 h; hits give low values; AID 1259415, 2018; hit rate 4.5% among 410,000; activity change, negative = inhibition, % at 57.5 µM; in the data active = activity change below about -60%; inconclusive = no clear call, values can overlap the other calls; inactive = above about -39%; note: % is set by controls: 0 for no effect and ±100 for the full control effect
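Human foreskin fibroblasts infected with luciferase-reporter HCMV at MOI 1 PFU/cell, compounds at two doses. Luciferase measured 72 h post infection; normalized to buffer-only basal and Salinomycin (10uM) controls.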
* marks the source's active call; other numbers are inactive results; i = inactive; ? = inconclusive; nt = no result given; ! = not confirmed by another sample; [ ] = dose if it differs, or a comment. Unless noted, calls come from the whole dose curve; as a rule, active = well fitted inhibition curve with a large enough effect; inconclusive = small, poorly fitted or top-dose-only effect, or another doubt; inactive = no such curve, though single readings can be large or run the other way.

SMILES	Pf growth 96h	Pf growth 48h	Shiga toxin inh	Cycloheximide cs	HCMV inh
Cc1cc(C#Cc2c(-c3ccccc3)n(C)c3ccccc23)ccc1F	5.86µM*	?	4.7	-1.4	-21.2
CCc1ccc(CNC(=O)Cc2c(C(=O)O)c(C)cn2C)cc1	nt	nt	nt	nt	13.0
CC(=O)Nc1ccccc1C(=O)OCC(=O)c1ccc2c(c1)OCCO2	39.3%	166.5%	97.7*	32.0*	11.4
O=C(c1ccc(Cl)c(S(=O)(=O)N2CCCCCC2)c1)N1CCN(c2ccccn2)CC1	?	nt	-2.2	-1.7	-81.2*
O=C(Nc1ccccc1)c1ccc(NCCc2ccccc2)c([N+](=O)[O-])c1	?	?	-10.1	-2.2	21.7
COc1ccc(CNC(=O)CSc2nc3ccsc3c(=O)n2Cc2ccccc2Cl)cc1	nt	nt	nt	nt	11.1
Cc1nn(C)c(N)c1-c1ccccc1	0.0%	-4.5%	6.0	-3.1	-23.9
COc1ccc2c(/C=C/c3cc[n+](C)cc3)c[nH]c2c1	0.522µM*	1.17µM*	4.7	-2.0	-98.7*
O=C(N/N=C1/CCSC1)c1cccc([N+](=O)[O-])c1	7.9%	-8.1%	49.9*	-1.4	-0.9
C/C(=N\NC(=O)c1ccc(OC2OCCOC2Oc2ccc(C(=O)N/N=C(\C)c3ccncc3)cc2)cc1)c1ccncc1 (configuration not stated)	?	1.65µM*	-7.3	-2.8	-3.2
COCCNC(=O)c1ccc(-n2c(-c3ccccc3)cc3c2CCC(C)C3)cc1 (configuration not stated)	nt	nt	nt	nt	-101.1*
NC(=O)Nc1ccc(Nc2ccccc2)cc1	-11.8%	0.3%	25.5	7.0	18.0
COc1cccc(N2CCN(C(=O)c3oc4ccccc4c3NC(=O)CCc3cc(OC)no3)CC2)c1	?	?	-8.6	-1.5	-61.5*
CC(C)(C)n1nnnc1C1c2ccccc2C(=O)N1CCc1c[nH]c2ccccc12 (configuration not stated)	nt	nt	nt	nt	-9.7
Brc1ccc(-c2nc3ccccn3c2Nc2ccc3c(c2)OCCO3)o1	nt	nt	nt	nt	23.6
CN(C)c1ccc(-c2cccc(C3CC=CC4C3C(=O)N(Cc3ccccc3)C4c3ccc(C(F)(F)F)cc3)c2)cc1 (configuration not stated)	?	?	50.2	14.1*!	?
Nc1ccc(Cn2ccc3c4c(N)nc(N)nc4ccc32)cc1	nt	nt	nt	nt	-99.5*
CSc1ccc(C(=O)C2CCCN(C(=O)CCc3c(C)nn(C)c3C)C2)cc1 (configuration not stated)	nt	nt	nt	nt	-63.3*
O=C(NCc1ccc(N2CCCC2=O)cc1)C1CCC(=O)N(Cc2ccccc2F)C1 (configuration not stated)	-1.8%	25.4%	-6.4	-1.3	2.5
NC(=O)C1CCN(C(=O)CSc2ccsc2[N+](=O)[O-])CC1	-2.8%	-45.8%[5.75 µM]	10.7	1.4	-25.8
Cc1nc(N=Nc2ccc(O)cc2)n[nH]1	221.7%	154.2%	53.3*	20.4*	34.2
CCn1cnc2cc(NCc3nc4ccccc4n3C)ccc21	2.6%	104.1%	59.0*	26.0*	96.6
CC1(C)Cc2nc(-c3ccccc3)nc(SCC(O)CO)c2CO1 (configuration not stated)	10.4µM*	-6.7%	7.1	-1.7	-7.1
C/C(=N\NC(=O)c1cc(C2CC2)nc2ccccc12)c1ccc(O)cc1O	-1.8%	?	-10.4	-7.6	-60.6*
CCN(CC)CCNc1ccc(C)c2sc3ccc(O)cc3c(=O)c12	nt	nt	nt	nt	-96.9*
SMILES	Pf growth 96h	Pf growth 48h	Shiga toxin inh	Cycloheximide cs	HCMV inh
NS(=O)(=O)c1ccc(N=Nc2c(O)ccc3ccccc23)cc1	33.6%[5.75 µM]	-11.1%	-12.2	-2.4	-23.8
C#Cc1ccc([C@@H]2C=C(C(=O)Nc3ccccc3)O[C@H](OCC)[C@H]2CCCO)cc1	1.85µM*	?	-8.0	-1.6	-7.9
CCN(CC)c1ccc(NC(=O)c2c(C)nn(-c3ccc(F)cc3)c2-n2cccc2)c(C)c1	nt	nt	nt	nt	-36.4
CC(=O)c1c(CSc2ccccc2)oc2ccc(O)c(CN(C)C)c12	1.6%	?	-9.7	-4.9	-69.5*
CCCCn1c(N)c(N(CC(C)C)C(=O)C2CCN(C(=O)c3ccc(F)cc3)CC2)c(=O)[nH]c1=O	?	-3.8%	-1.6	5.0	5.6
COc1ccc(NC(=O)Nc2ccc([N+](=O)[O-])cc2)cn1	?	?	31.5	9.5	10.6
CCc1ccc(NC(=O)COC(=O)C2(c3ccc(Cl)cc3)CCCC2)cc1	14.7µM*	-15.5%	-6.6	6.1	-12.9
CCCCCn1c(=O)c(C(=O)Nc2ccccc2)c(O)c2ccccc21	9.4%	25.7%	35.9	8.6	1.7

High-throughput results from PubChem.
